Assay outcomes from PubChem BioAssay.
MEP2 TOR yeast – modulators of MEP2-GFP levels in yeast, primary screen, S. cerevisiae, multiplex flow cytometry, MLPCN library; S. cerevisiae MEP2-GFP strain, 3 h; 100% = DMSO control level; GFP response vs DMSO, % at 10 µM; hit rate 0.51% among 330,000; AID 2016, 2009;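 active = GFP response versus DMSO above a set limit, roughly screen mean plus 3 SD, cut at about 180% in these data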;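 note: median GFP fluorescence of the barcode-gated MEP2-GFP cells per well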
RPL19A-GFP yeast – RPL19A-GFP expression modulators in yeast, primary screen, cell-based, S. cerevisiae, multiplex flow cytometry, MLPCN; percent response vs DMSO, % at 10 µM; S. cerevisiae RPL19A-GFP strain, 3 h; active compounds read low; hit rate 0.3% among 330,000; AID 2025, 2009;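 active = percent response vs DMSO below 50%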;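 note: median channel GFP fluorescence of the barcoded RPL19A-GFP strain; ratio of sample median GFP to plate DMSO average so 100% = DMSO; lower means less RPL19A-GFP as with rapamycin TOR inhibition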
CIT2 TOR yeast – modulators of CIT2-GFP expression in yeast, primary screen, S. cerevisiae, GFP fusion, multiplex flow cytometry, MLPCN library | hit rate 0.065% among 320,000 | GFP response vs DMSO, % at 10 µM | AID 2029, 2009 | S. cerevisiae CIT2-GFP strain, 3 h; 100 means same as DMSO wells;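 active = GFP response relative to DMSO above a set limit, near the screen mean plus 3 SD, cut at about 150% in these data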;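 note: ratio of well median GFP fluorescence to mean of DMSO wells on the plate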
LAP4-GFP MLPCN – modulators of LAP4-GFP expression in yeast, primary screen, S. cerevisiae, multiplex flow cytometry, MLPCN library. 3 h; median GFP as percent of DMSO wells. GFP response vs DMSO, % at 10 µM. AID 2023, 2009. hit rate 0.34% among 320,000;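 active = GFP response vs DMSO above a set limit, about the screen mean plus 3 SD, cut at about 150% in these data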
AGP1-GFP MLPCN – modulators of AGP1-GFP expression in yeast TOR pathway, primary screen, cell-based, multiplex flow cytometry, S. cerevisiae, MLPCN library; 3 h; GFP as percent of DMSO wells; GFP response vs DMSO, % at 10 µM; hit rate 0.02% among 320,000; AID 2066, 2009;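 active = GFP response relative to DMSO above a set limit, near screen average plus 3 SD, cut at about 150% in these data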;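 note: median GFP channel fluorescence of the gated AGP1 strain per well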
VLA-4 inh – inhibition in human VLA-4 binding assay, primary screen, VLA-4 allosteric modulator project, MLPCN library, flow cytometry, VLA-4 expressing cells; Integrin alpha-4 (Homo sapiens), P13612; ligand binding flow cytometry; inhibition, % (about 7 µM as worked out from the volumes in the protocol); hit rate 0.2% among 330,000; AID 2557, 2010; in the data active = inhibition above about 50%
Target sequence (P13612 whole entry, looked up): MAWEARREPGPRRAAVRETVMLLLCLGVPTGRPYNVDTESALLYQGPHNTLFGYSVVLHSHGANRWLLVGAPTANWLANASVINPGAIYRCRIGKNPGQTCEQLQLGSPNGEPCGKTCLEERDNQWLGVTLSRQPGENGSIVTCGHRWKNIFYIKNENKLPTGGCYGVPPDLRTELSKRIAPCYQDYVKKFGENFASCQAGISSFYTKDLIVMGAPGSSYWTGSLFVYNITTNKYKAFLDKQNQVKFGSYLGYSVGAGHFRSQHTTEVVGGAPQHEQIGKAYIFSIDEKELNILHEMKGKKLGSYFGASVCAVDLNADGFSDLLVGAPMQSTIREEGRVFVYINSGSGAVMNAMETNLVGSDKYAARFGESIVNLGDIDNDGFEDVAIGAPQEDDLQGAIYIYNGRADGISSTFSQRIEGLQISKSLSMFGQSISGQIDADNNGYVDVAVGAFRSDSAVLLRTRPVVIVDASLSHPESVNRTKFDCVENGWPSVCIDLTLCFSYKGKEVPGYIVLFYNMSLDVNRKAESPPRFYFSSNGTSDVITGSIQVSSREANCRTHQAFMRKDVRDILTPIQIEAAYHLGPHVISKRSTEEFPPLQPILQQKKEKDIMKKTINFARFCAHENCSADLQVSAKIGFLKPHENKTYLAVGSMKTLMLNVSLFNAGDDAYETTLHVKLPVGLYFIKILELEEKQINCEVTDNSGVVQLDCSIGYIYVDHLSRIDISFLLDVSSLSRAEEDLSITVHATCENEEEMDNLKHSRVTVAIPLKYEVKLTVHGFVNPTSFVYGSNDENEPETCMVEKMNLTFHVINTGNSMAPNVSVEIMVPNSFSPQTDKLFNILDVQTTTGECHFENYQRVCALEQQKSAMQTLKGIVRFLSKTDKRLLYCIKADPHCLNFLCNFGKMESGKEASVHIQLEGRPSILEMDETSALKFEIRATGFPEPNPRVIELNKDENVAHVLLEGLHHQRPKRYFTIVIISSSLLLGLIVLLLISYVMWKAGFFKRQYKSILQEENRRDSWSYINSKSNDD
LAP4-GFP pick2 – LAP4-GFP expression modulators in yeast, confirmation, cell-based, second cherry pick, flow cytometry; GFP response vs DMSO, % at 10 µM; shares compounds with LAP4-GFP MLPCN; hit rate 20% among 590; AID 2621, 2010; S. cerevisiae LAP4-GFP strain, 3 h;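 active = GFP signal as percent of the solvent control above about 150%, meaning raised reporter expression, limit read from the data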;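 note: ratio of well median GFP fluorescence to plate DMSO mean so 100% = DMSO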
MEP2 cherry2 – modulators of MEP2-GFP levels in yeast, confirmation, S. cerevisiae, flow cytometry GFP, second cherry picks; shares compounds with LAP4-GFP MLPCN; S. cerevisiae MEP2-GFP strain, 3 h; GFP response vs DMSO, % at 10 µM; hit rate 10% among 590; AID 2622, 2010;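 active = GFP signal above 150% of the solvent control wells, that is a rise of more than half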;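 note: median channel GFP fluorescence of all gated yeast cells per well; ratio of median GFP to plate DMSO average so 100% = DMSO level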
RPL19A-GFP pick2 – RPL19A-GFP modulators in TOR pathway yeast, confirmation, cell-based, S. cerevisiae, flow cytometry, second cherry pick; S. cerevisiae RPL19A-GFP strain, 3 h; active compounds read low; 100% means same as DMSO wells; GFP response vs DMSO, % at 10 µM; hit rate 3% among 590; shares compounds with LAP4-GFP MLPCN; AID 2623, 2010;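 active = under 65% GFP response relative to DMSO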;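 note: median GFP channel fluorescence per well over the all cells gate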
CIT2 GFP CP2 – modulators of CIT2-GFP expression in yeast, confirmation, flow cytometry, second cherry pick, single plex | S. cerevisiae CIT2-GFP strain, 3 h; DMSO control wells read 100% | AID 2624, 2010 | hit rate 8% among 590 | GFP response vs DMSO, % at 10 µM | shares compounds with LAP4-GFP MLPCN;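 active = GFP response vs DMSO above about 150%, limit read from the data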;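 note: median green fluorescence per well over all gated yeast cells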
AGP1-GFP pick2 – AGP1-GFP expression modulators, hit retest, confirmation, cell-based, flow cytometry, S. cerevisiae, cherry pick set 2. shares compounds with LAP4-GFP MLPCN. S. cerevisiae AGP1-GFP strain, 3 h. percent response vs DMSO, % at 10 µM. 590 tested, under 10 active;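 active = over 150 percent of DMSO response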;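 note: median GFP channel fluorescence over all cells without mother daughter split; sample median GFP divided by mean DMSO control so 100% equals DMSO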
Yeast autofluor – compound autofluorescence in yeast s288c, dose response, artefact control for yeast TOR pathway GFP screen, s288c strain; fluorescence change (kMESF span) at 33 µM; S. cerevisiae s288c, 520 nm autofluorescence, flow cytometry, 3 h; active compounds read high; zero means same as solvent-only cells; shares compounds with LAP4-GFP MLPCN; AID 2757, 2010; 610 tested, under 10 active;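 active = fluorescence span over the dose series, or activity score, above about 33, limit read from the data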
* marks the source's active call; other numbers are inactive results; i = inactive; / = no result given. Only some compounds are listed: those with a hit (about 1.1% of all), similar ones and a draw of the others.

SMILES	MEP2 TOR yeast	RPL19A-GFP yeast	CIT2 TOR yeast	LAP4-GFP MLPCN	AGP1-GFP MLPCN	VLA-4 inh	LAP4-GFP pick2	MEP2 cherry2	RPL19A-GFP pick2	CIT2 GFP CP2	AGP1-GFP pick2	others
CN(CC(=O)NCc1ccco1)C(=O)C1CC(=O)N(c2ccc3c(c2)OCCO3)C1 (stereo not drawn)	97	93	95	97	99	8	/	/	/	/	/
CC1CCCC(NC(=O)Cn2cc(C(F)(F)F)cc(Cl)c2=O)C1C (stereo not drawn)	96	93	84	96	91	0	/	/	/	/	/
CC(C)(C)NC(=O)[C@@H]1C[C@@H]2CCCC[C@@H]2CN1C[C@@H](O)[C@H](Cc1ccccc1)NC(=O)[C@H](CC(N)=O)NC(=O)c1ccc2ccccc2n1	96	100	79	96	82	10	107	114	96	113	101
Cc1ccc(C(=O)c2ccccc2C(=O)OCC(=O)N2C(C)CCCC2C)cc1 (stereo not drawn)	94	93	85	91	95	12	/	/	/	/	/
O=c1c2c([N+](=O)[O-])cc([N+](=O)[O-])cc2sn1Cc1ccccc1	100	99	99	107	101	21	/	/	/	/	/
COc1ccc2c(c1)c1nnc(SCC(=O)N3C(C)CCCC3C)nc1n2C (stereo not drawn)	92	97	84	104	88	-1	/	/	/	/	/
CCOc1nc(-c2ccccc2)ncc1Oc1ccccc1	106	105	99	108	110	3	/	/	/	/	/
Cc1cccc(NC(=O)CCCN=C2NS(=O)(=O)c3ccccc32)c1C	96	98	98	100	100	16	/	/	/	/	/
Cc1ccc(N=Cc2nc(-c3ccco3)oc2O)cc1	95	91	92	119	91	11	/	/	/	/	/
CCCCS(=O)(=O)N1CCC(C(=O)Oc2ccc(Cl)cc2)CC1	109	109	101	96	100	14	/	/	/	/	/
CCn1c(=O)c([N+](=O)[O-])c(Cl)c2ccccc21	95	62	90	104	76	40	118	133	72	81	77
COc1ccccc1-c1nnc(SCCN2CCOCC2)n1-c1ccc(C)cc1	196*	71	124	100	30	-2	102	100	101	114	97
COC(=O)c1ccc(/C=N/NC(=O)CC(=O)NC2CCCCC2)cc1	94	95	91	103	95	4	/	/	/	/	/
CN(c1ccccc1)S(=O)(=O)c1cccc(Cl)c1Cl	103	101	90	110	105	-4	/	/	/	/	/
COc1ccc(C(=O)/C=C2/C(=O)Nc3ccccc32)cc1	97	103	74	167*	71	-148	/	/	/	/	/	Yeast autofluor=-0.2
CCS(=O)(=O)Nc1cccc(-c2ccc3nnc(-c4cccnc4)n3n2)c1	88	79	101	171*	120	5	99	103	100	102	100
COc1ccc(N2C(=O)C(Cl)=C(Nc3c(C)n(C)n(-c4ccccc4)c3=O)C2=O)cc1	99	94	95	142	91	3	/	/	/	/	/	Yeast autofluor=0.4
COc1ccccc1NC(=S)NNC(=O)c1ccccc1	102	98	98	96	/	-7	/	/	/	/	/
CCCCNC(=O)c1cc2c(-c3ccc(Cl)cc3)nn(C)c2s1	216*	105	151*	157*	104	i	103	105	100	99	98
Cc1cc(C)c(OCC(=O)Nc2nc(-c3ccccn3)cs2)c(C)c1	83	88	78	153*	75	-10	/	/	/	/	/	Yeast autofluor=0.3
O=C(O)c1ccccc1Nc1cc(Cl)c2nonc2c1[N+](=O)[O-]	106	104	101	91	94	8	/	/	/	/	/
CC1(C)O[C@@H]2[C@H](O1)[C@@H](CO)O[C@H]2n1cnc2c(=O)[nH]cnc21	99	102	95	103	106	0	/	/	/	/	/
CC(=O)c1ccc(N2CCN(C(=O)C3CCN(S(=O)(=O)c4ccc5c(c4)CC(C)N5C(C)=O)CC3)CC2)cc1 (stereo not drawn)	94	86	90	183*	109	15	104	105	100	107	99
Cc1cc(S(=O)(=O)N2CCCOC2CNC(=O)C(=O)NCCCN2CCOCC2)ccc1F (stereo not drawn)	81	94	93	94	100	-7	/	/	/	/	/
CN(C)/C=C/C(=O)c1ccc(-c2ccc(Cl)cc2Cl)o1	160	58	85	83	21	24	159*	148	113	154*	87	Yeast autofluor=0.8
O=C(Nc1cccc(N2C(=O)C=CC2=O)c1)c1cccs1	86	73	51	128	72	35	/	/	/	/	/
Cc1cc(C)n(-c2ccc(NC(=O)C3CCCCN3C(=O)c3cc(C)oc3C)cc2)n1 (stereo not drawn)	100	98	97	90	102	28	/	/	/	/	/
CC(C)N(Cc1ccccc1)C(=O)COC(=O)c1ccc(S(=O)(=O)N2CCOCC2)cc1	99	97	91	97	96	0	/	/	/	/	/
COc1ccc(C(c2c(C)[nH]n(C(N)=S)c2=O)C(C#N)C#N)cc1 (stereo not drawn)	98	98	77	335*	76	22	/	/	/	/	/	Yeast autofluor=0.41
